According to PubChem BioAssay (Tox21):
Records with an inconclusive call do not appear. Where a call stands in place of a potency, no number is given. A number with no mark means an inactive call. Active and inactive are the calls of the source. Calls come from the whole dose curve.

Experiment: qHTS assay to identify small molecule agonists of the hypoxia (HIF-1) signaling pathway - cell viability counter screen (AID 1224844); note: nearly all actives have a fitted effect of over 50% in size
Conditions: HRE-bla ME-180 viability, CellTiter-Glo luminescence, 17 h; series mostly up to 76.8 µM
Text: National Center for Advancing Translational Sciences [NCATS]
NIH Chemical Genomics Center [NCGC]
U.S. Environmental Protection Agency [EPA]
National Institutes of Environmental Health Sciences [NIEHS]
National Toxicology Program [NTP]
U.S. Food and Drug Administration [FDA]
Hypoxia-inducible factor-1 (HIF-1) is the major hypoxia-regulated transcription factor that controls cellular responses to low oxygen concentration. HIF-1 is composed of two subunits: hypoxia responsive HIF-1-alpha and constitutively expressed HIF-1-beta, which is also known as aryl hydrocarbon receptor nuclear translocator. During hypoxic conditions, HIF-1-alpha heterodimerizes with HIF-1-beta and translocates into the nucleus where the HIF-1 complex binds to the hypoxia-response element (HRE) and activates expression of target genes such as VEGF (vascular endothelial growth factor). The HIF-1 pathway is essential to normal growth and development, and is involved in the pathophysiology of cancer, inflammation, and ischemia.
Using a beta-lactamase reporter-gene under control of the hypoxia response element, a cell-based assay [CellSensor(TM) HRE-bla ME-180 from Life Technologies, Carlsbad, CA] was used to measure hypoxia-induced signaling. Tox21 10K library compounds were measured for their ability to induce the reporter gene activity. The cytotoxicity of the Tox21 compound library against HRE-bla ME-180 cell line was tested in parallel by measuring cell viability using CellTiter-Glo assay (Promega, Madison, WI) in the same assay wells.
Tox21 Assay Protocol Summary:
HRE-bla ME-180 cells were dispensed at 2,000 cells per well in 6 uL of assay medium containing 0.5% dialyzed FBS into black wall/clear-bottom 1536-well plates using a Multidrop Combi (Thermo Scientific, Waltham, MA) dispenser. After the assay plates were incubated at 37C and 5% CO2 for 5 hrs, 23 nL of compounds dissolved in DMSO, positive controls or DMSO only was transferred to each well of the assay plate using a Pintool station (Kalypsys, San Diego, CA). The assay plates were incubated at 37C and 5% CO2 for 17 hrs. One uL of LiveBLAzerTM B/G FRET substrate (CCF4-AM) (Life Technologies) was added to each well using a Flying Reagent Dispenser (FRD, Aurora Discovery, San Diego, CA). After 2 hr incubation at room temperature, fluorescence intensity (405 nm excitation, 460 nm and 530 nm emissions) was measured using an Envision plate reader (PerkinElmer, Shelton, CT). For cytotoxicity, 4 ul/well of CellTiter-Glo reagent was added into the assay plates using an FRD. After 30 min incubation at room temperature, the luminescence intensity was measured using a ViewLux plate reader (PerkinElmer).
In the case of OCC(CO)(CBr)CBr, the Potency is reported as “inactive”. With CCCCCCCCCCCCc1ccccc1 the Potency was “inactive”. For Fc1ccc(Br)cc1, the Potency was “inactive”. In the case of Cc1ccc(S(N)(=O)=O)cc1, the Potency is reported as “inactive”. In the case of CCCC(C)=O, the Potency is reported as “inactive”. With O=C(OCCOCCOC(=O)c1ccccc1)c1ccccc1 the Potency was “inactive”. For CC(=O)CC(=O)Nc1ccccc1, the Potency was “inactive”. For FC(F)(F)c1ccc(Cl)c(Cl)c1, the Potency was “inactive”. With OC[C@H]1O[C@@](CO)(O[C@H]2O[C@H](CO)[C@@H](O)[C@H](O)[C@H]2O)[C@@H](O)[C@@H]1O the Potency was “inactive”. In the case of C=CCOC(=O)c1ccccc1C(=O)OCC=C, the Potency is reported as “inactive”. For CCCCN(CCCC)CCCC, the Potency was “inactive”. With O=S1(=O)CC=CC1 the Potency was “inactive”. In the case of CCOC(=O)NNc1nncc2ccccc12, the Potency is reported as “inactive”. With CCCCCC/C(C=O)=C\c1ccccc1 the Potency was “inactive”. In the case of CCc1cccc(C)c1N, the Potency is reported as “inactive”. With Cc1ccc2oc(=O)ccc2c1 the Potency was “inactive”. With C#C[C@]1(O)CC[C@H]2[C@@H]3CCC4=CC(=O)CC[C@@H]4[C@H]3CC[C@@]21C the Potency was “inactive”. For COc1ccc2cc([C@H](C)C(=O)O)ccc2c1, the Potency was “inactive”. For C=C(C)C(=O)OCCOCCOCCOC(=O)C(=C)C, the Potency was “inactive”. With O=C(CC(C(=O)OC1CCCCC1)S(=O)(=O)O)OC1CCCCC1 (stereo not given) the Potency was “inactive”. In the case of Cc1cccc(O)c1, the Potency is reported as “inactive”. With CC(O)COCC(C)O (stereo not given) the Potency was “inactive”. For O=C(O)c1cc(C(=O)O)cc(S(=O)(=O)O)c1, the Potency was “inactive”. For CN(C)CCCN, the Potency was “inactive”. For OCCOCCOCCO, the Potency was “inactive”. In the case of C/C=C1/CC2C=CC1C2 (stereo not given), the Potency is reported as “inactive”. For CCN(CC)CCCC(C)Nc1ccnc2cc(Cl)ccc12 (stereo not given), the activity change, negative = cytotoxicity was -3.66% [at 15.8 µM]. In the case of C#CCN(C)Cc1ccccc1, the Potency is reported as “inactive”. In the case of O=C(O)c1cc(O)c(O)c(O)c1, the Potency is reported as “inactive”. For COc1ccc(Nc2ccccc2)c(C)c1, the Potency was “inactive”. With Cc1cc(C)c(C)cc1C the Potency was “inactive”. In the case of CC[C@H](C)C(=O)O[C@H]1C[C@@H](C)C=C2C=C[C@H](C)[C@H](CC[C@@H]3C[C@@H](O)CC(=O)O3)[C@H]21, the Potency is reported as “inactive”. With CCCCC(CC)CO (stereo not given) the Potency was “inactive”. For NNc1nncc2ccccc12, the Potency was “inactive”. With ON=C1CCCCC1 the Potency was “inactive”. With CCCCCCCCCCCCOCCO the Potency was “inactive”. With O=C=NCCCCCCN=C=O the Potency was “inactive”. For CC1CCC2CC1C2(C)C (stereo not given), the Potency was “inactive”. For COc1cc(Cc2cnc(N)nc2N)cc(OC)c1OC, the Potency was “inactive”. With O=C(O)CCCC[C@@H]1SC[C@@H]2NC(=O)N[C@@H]21 the Potency was “inactive”.
